Assay results as given in PubChem BioAssay (EPA / NIEHS).
The source made the active and inactive calls. Rule for the calls: active = hit-call score of the fitted dose curve at least 0.9, where 1 is the maximum; inactive = score below 0.9.

Assay: ATG_TGFb_CIS: Attagene CIS-FACTORIAL HepG2 Assay for human Transforming Growth Factor (TGF) (AID 2282967)
Conditions: HepG2 Attagene CIS TGFb reporter, mRNA transcription; actives raise or lower the signal
Procedure: ATG_CIS is a cell-based, multiplexed-readout assay that uses HepG2, a human liver cell line, with measurements taken at 24 hours after chemical dosing in a 24-well plate.ATG_TGFb_CIS is one of 52 assay component(s) measured or calculated from the ATG_CIS assay. It is designed to make measurements of mRNA induction, a form of inducible reporter, as detected with fluorescence intensity signals by Reverse transcription polymerase chain reaction (RT-PCR) and Capillary electrophoresis technology.Data from the assay component ATG_TGFb_CIS was analyzed into 1 assay endpoint. This assay endpoint, ATG_TGFb_CIS, was analyzed with bidirectional fitting relative to DMSO as the negative control and baseline of activity. Using a type of inducible reporter, measures of mRNA for gain or loss-of-signal activity can be used to understand the reporter gene at the transcription factor-level as they relate to the gene TGFB1. Furthermore, this assay endpoint can be referred to as a primary readout, because this assay has produced multiple assay endpoints where this one serves a reporter gene function. To generalize the intended target to other relatable targets, this assay endpoint is annotated to the growth factor intended target family, where the subfamily is transforming growth factor beta.
Human liver HepG2 cells are transiently transfected with multiple reporter transcription units (MRTUs) in 6-well plates using FuGene 6 reagent (Roche; 3 ml FuGene/1 mg DNA). The MRTU constructs are regulated by a cis-regulating element (promoter). […] A major difference between the CIS and TRANS system is that in CIS activities of endogenous TFs are measured, whereas the TRANS assay evaluates changes in activities of exogenous, chimeric NR-Gal4 proteins. […] At the end of 24 hour incubation, total RNA was isolated using TriZol reagent (Invitrogen). The isolated RNA is then reverse-transcribed using oligo(dT) primer and Mo-MLV reverse transcriptase (Invitrogen) with DNAse I (Ambion) treatment for 30 min. The one-tenth of the produced cDNA was amplified by PCR using Taq DNA polymerase (Invitrogen) and two reporter sequence-specific primers. The PCR products were fluorescently labeled by primer extension with 6-arboxyfluorescein (6-FAM) 5'-labeled reporter sequence-specific primer (2 min at 95 C, 20 s at 68 C and 10 min at 72 C) and these products were digested with 5U of HpaI (New England Biolabs) for 2h at 37 C. The fragments were purified using Qiaquick PCR columns (Qiagen), analyzed on an ABI 3130xL genetic analyzer (Applied Biosystems) with peak positions identified by using a set of X-rhodamine (ROX)-labeled MapMarker1000 molecular weight standards (BioVentures). The raw capillary electrophoresis data was processed using Attagraph software (Attagene).

Compound	outcome	AC50
O=C(O)Cc1ccccc1Nc1c(Cl)cccc1Cl	inactive	
CCCCC(CC)COC(=O)CC(C(=O)OCC(CC)CCCC)S(=O)(=O)O (stereo not given)	inactive	
O=[N+]([O-])C(CO)(CO)CO	inactive	
CCCCCCCCCCCCCCCC	inactive	
CCCCCC(=O)O	inactive	
CC(=O)C(C)=CC1C(C)=CCCC1(C)C (stereo not given)	inactive	
Cc1cccc([N+](=O)[O-])c1C	inactive	
CC(=O)Oc1ccccc1C(=O)O	inactive	
CNCc1cc(F)ccc1Oc1ccc(Cl)c(Cl)c1	inactive	
C=CCc1ccc(O)c(OC)c1	inactive	
Nc1ccc2c(c1)C(=O)c1ccccc1C2=O	inactive	
Nc1ccccc1N	inactive	
CN1CCN(Cc2cc(-c3ccc4[nH]c(=O)oc4c3)co2)[C@@H](c2ccc(F)cc2)C1	inactive	
CC1(C)CC(N=C=O)CC(C)(CN=C=O)C1 (stereo not given)	inactive	
O=C(N[C@@H](Cc1ccccc1)[C@@H](O)C(=O)N1C[C@@H](O)[C@@H](O)C1)c1cc2cc(Cl)ccc2[nH]1	inactive	
CN[C@H]1CC[C@@H](c2ccc(Cl)c(Cl)c2)c2ccc(S(N)(=O)=O)cc21	inactive	
Cc1nc(C)nc(N2C[C@@H](C)N(c3ccnc([C@@H](C)O)n3)[C@@H](C)C2)n1	inactive	
NC(=O)Cn1c(=O)cc(CCN2CCN(c3nccc4sccc34)CC2)c2ccc(F)cc21	inactive	
C[C@]12C=CC(=O)C=C1CC[C@@H]1[C@@H]2C(=O)C[C@@]2(C)[C@H]1CC[C@]2(O)C(=O)CO	inactive	
O=c1[nH]cc(F)c(=O)[nH]1	inactive	

Compound	outcome	AC50
Cc1ccc(C)c(O)c1C	inactive	
CCCCCCCC=O	inactive	
CC=Cc1ccc(O)c(OC)c1	inactive	
COc1cc(/C=C/C(=O)CC(=O)/C=C/c2ccc(O)c(OC)c2)ccc1O	inactive	
NCC1(Cc2noc(=O)[nH]2)CCCCC1	inactive	
CCCCCCCCCCC	inactive	
COc1ccc(S(=O)(=O)N2C(=O)[C@@](c3ccccc3OC)(N3C[C@H](O)C[C@H]3C(=O)N(C)C)c3cc(Cl)ccc32)c(OC)c1		145 µM (active)
O=C(OCCCCCOC(=O)c1ccccc1)c1ccccc1	inactive	
Oc1ccc2ccccc2c1N=Nc1ccccc1		100 µM (active)
CCc1c(C(=O)NN2CCCCC2)nn(-c2ccc(Cl)cc2Cl)c1-c1ccc(Br)cc1	inactive	
Cc1ccc2ncccc2c1	inactive	
CC(CO)OC(C)CO (stereo not given) (tested in a mixture with another compound)	inactive	
CCOC(=O)CCC(=O)OCC	inactive	
Cc1oc(-c2ccccc2)nc1CCOc1cccc2c1ccn2CCC(=O)O	inactive	
Cc1cccc(Nc2cc(Cl)nc(SCC(=O)O)n2)c1C	inactive	
Cc1ccc(C)c(C)c1	inactive	
Cc1cc(NC(=O)C(=O)O)cc(C)c1Oc1ccc(O)c2c1CCC2	inactive	
c1cc(-c2ccncc2)ccn1	inactive	
CC1=C(/C=C/C(C)=C/C=C/C(C)=C/CO)C(C)(C)CCC1	inactive	
CCCCCCCCCCO	inactive	
